# Bioassay records from PubChem.
# Only some compounds are listed: those with a hit (about 3.5% of all), similar ones and a draw of the others.
# FBW7 act – human FBW7 E3 ligase activation, primary screen; normalized activity (activation), % at 26.1 µM; 0.13% of 650,000 active; AlphaScreen FBW7–phospho-cyclin E peptide binding, activator screen; in the data active = normalized activity above about 1.9%;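 note: purified mutant Fbw7 with reduced substrate affinity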
# TEAD-YAP block – TEAD-YAP interaction inhibition; HEK-TIYL cells, TEAD-Gal4/YAP UAS-luciferase luminescence; AID 1259422; 1.4% of 640,000 active; inhibition, % at 9.12 µM; in the data active = inhibition above about 32%
# MITF primary – human MITF inhibition, primary screen; inhibition, % at 2.6 µM; AID 1259374; AlphaScreen MITF homodimerization, bead proximity signal; O75030; 0.91% of 650,000 active; in the data active = inhibition above about 50%
# GPR151 activ – activators of human GPR151; AID 1508602; Q8TDV0; 1% of 650,000 active; activation, % at 11.2 µM; PathHunter beta-arrestin GPR151 cells, luminescence; in the data active = activation above about 4.9%
# Target sequence (Q8TDV0 whole entry, looked up): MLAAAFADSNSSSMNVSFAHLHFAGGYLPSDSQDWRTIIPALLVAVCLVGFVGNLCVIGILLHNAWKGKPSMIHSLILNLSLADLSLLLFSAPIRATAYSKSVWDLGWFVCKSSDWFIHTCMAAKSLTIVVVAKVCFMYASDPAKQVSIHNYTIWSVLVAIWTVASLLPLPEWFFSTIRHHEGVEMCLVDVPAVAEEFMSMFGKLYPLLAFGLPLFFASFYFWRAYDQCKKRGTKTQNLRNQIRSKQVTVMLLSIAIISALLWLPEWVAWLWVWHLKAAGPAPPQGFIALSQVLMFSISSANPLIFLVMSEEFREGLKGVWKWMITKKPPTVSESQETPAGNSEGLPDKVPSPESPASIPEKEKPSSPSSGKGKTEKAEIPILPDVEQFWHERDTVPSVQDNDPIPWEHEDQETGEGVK
# A number is an active result; i = inactive.
SMILES,FBW7 act,TEAD-YAP block,MITF primary,GPR151 activ
C=CCn1c(COc2ccccc2)nnc1SCC(=O)Nc1cc(C)ccc1OC,i,i,i,i
CO/N=C/c1ccc(OC)c([N+](=O)[O-])c1,i,i,i,i
COc1ccccc1/C=N/NC(=O)c1[nH]nc(-c2ccccc2)c1C,i,i,i,i
CC1(C)CC(NC(=O)CCC2(Cc3ccc(F)cc3)CCC(=O)N2)CCO1 (stereo not drawn),i,i,i,i
CCOC(=O)N1CCN(c2cccc(C)c2C)CC1,i,i,i,i
CC(C)N1CCN(Cc2cccn2-c2ncccn2)CC1CCO (stereo not drawn),i,i,i,i
CCOC(=O)c1c(NC(=O)COC(=O)CCC2NC(=O)NC2=O)sc2c1CCCC2 (stereo not drawn),i,i,i,i
COc1ccc(N(/C=C2\Sc3ccccc3C2=O)C(C)=O)cc1,i,51,i,i
CC(=O)N1CCN(CC(=O)NC(c2ccccc2)c2ccccc2)CC1,6.2,i,i,i
Cc1ccc2nc(-c3ccc4c(c3)NC(=O)CO4)cn2c1,i,i,i,i
COC(=O)c1ccc(Br)c(S(=O)(=O)N2CCCCC2)c1,1.9,i,i,i
O=C(NCC(c1ccco1)S(=O)(=O)c1ccc(F)cc1)c1c(F)cccc1F (stereo not drawn),i,i,i,i
COc1ccc(OC)c(C2C=C(c3ccc(C)cc3)Nc3ncnn32)c1 (stereo not drawn),i,66,i,i
Cn1cc(-c2ccc3cnc(Nc4ccc(-n5cnc(-c6ccc(=O)[nH]c6)n5)cc4)nc3c2)cn1,i,40,i,i
CC(=O)Nc1ccc(Nc2nc(Nc3ccc(N4CCOCC4)cc3)nc3c2ncn3-c2ccsc2)cc1,i,38.0,i,i
CC1(c2cccc(Cc3cccc(C4(C)CCCCC4)c3O)c2O)CCCCC1,i,i,i,i
CNC(=O)c1ccccc1Nc1cc(NC(=O)Cc2ccccc2)ncc1C(F)(F)F,i,72,i,i
COc1ccc(-n2c(=O)c3c(n4c(SC(C)C)nnc24)-c2ccccc2CC32CCCCC2)cc1,i,i,i,i
Oc1ccc(-c2cn3c(n2)SCC3)cc1,i,i,i,i
CCn1c(/C=C/c2ccc(OC)cc2)nc2ccccc21,i,72,i,i
COc1ccc(-c2cc(C(F)(F)F)n3ncc(C(=O)Nc4cc(C)ccc4O)c3n2)cc1,i,i,i,i
Cc1ccc(Nc2nc(-c3cccs3)cs2)nc1,i,56,i,i
C/C(=N\NC(N)=S)c1cc(Cl)sc1Cl,i,33,i,i
CC(=O)c1ccc(N2CCN(S(=O)(=O)c3ccc4c(c3)CC(C)N4C(C)=O)CC2)cc1 (stereo not drawn),i,41,i,i
COc1ccc(-c2nc(NCc3nc4ccccc4[nH]3)c3ncn(C(C)C)c3n2)cc1,i,71,i,i
SMILES,FBW7 act,TEAD-YAP block,MITF primary,GPR151 activ
CC1CCc2oc3ccc(NS(=O)(=O)c4ccccc4)cc3c2C1 (stereo not drawn),i,i,i,i
CCOC(=O)C1=C(C)N=c2s/c(=C\c3ccncc3)c(=O)n2C1c1ccc(OCC)c(OCC)c1 (stereo not drawn),i,i,i,i
COc1ccc(OC)c(NC(=O)c2cnc(N3CCN(c4ccccn4)CC3)c3ccccc23)c1,i,46.2,i,i
O=C(Nc1ccc(S(=O)(=O)NCc2cccnc2)cc1)c1ccco1,2.1,i,i,i
CC(=O)c1c(C)[nH]c(C(=O)CSc2nnnn2-c2cccc(C)c2)c1C,i,33,i,i
COc1ccc(C)cc1NC(=O)CCN1CCOCC1,i,i,i,i
O=C(Cn1nnc(-c2ccccc2Cl)n1)Nc1ccccc1C(F)(F)F,i,i,i,i
CCOC(=O)c1csc2c1CCC/C2=N\O,i,48,i,i
COc1ccc(-c2cn3cc(C)ccc3n2)cc1OC,i,i,i,i
COc1cc(/C=C2/C(=O)N(C)c3ccccc32)cc(OC)c1O,i,41,i,i
Fc1cc(-c2nc(Nc3ccc(-n4ccnc4)cc3)ncc2F)cc(N2CCOCC2)c1,i,57.4,i,i
CCC(=O)Oc1ccc2c(c1)O/C(=C\c1cccc(OC)c1)C2=O,i,87,i,i
COc1ccc(C(=O)Oc2c(CN3CCOCC3)cc(Cl)c3cccnc23)cc1OC,i,i,i,i
FC(F)(F)c1ccc(Nc2nc(Nc3ccc(N4CCOCC4)cc3)c3ncn(-c4ccsc4)c3n2)cc1,i,i,i,i
CSc1sccc1/C=N/Nc1ccc([N+](=O)[O-])cc1,2.1,i,i,i
CC(=O)c1cccc(NC(=O)Cn2ccc([N+](=O)[O-])n2)c1,i,i,i,i
COc1cc(C(=O)NN=C2CCC(c3ccccc3)CC2)cc(OC)c1OC (stereo not drawn),i,61,i,i
CCS(=O)(=O)N1CCN(Cc2cc(OC)c(OC)cc2OC)CC1,i,i,i,i
O=C(Cc1ccc2c(c1)OCCO2)Nc1ccc2ccccc2c1,i,42,i,i
O=C(NC12CC3CC(CC(C3)C1)C2)C1CCCN(S(=O)(=O)c2cccc(Cl)c2)C1 (stereo not drawn),i,i,i,i
CNc1cc(-c2cnn(C)c2)nc(Nc2ccc(-n3nc(C)nc3C)cc2)n1,i,i,i,i
COC(=O)c1ccc(C)c(NS(=O)(=O)c2ccc(OC)c(Cl)c2)c1,i,41,i,i
CCN(CC)C(=O)C1CCCN(c2nc(N)c3ncn(-c4ccsc4)c3n2)C1 (stereo not drawn),i,50.9,i,i
COc1ccccc1C(NC(C)=O)c1ccc2cccnc2c1O (stereo not drawn),i,33,57,i
Cc1ccc(CNC(=O)CNC(=S)N(Cc2ccccc2)Cc2cccs2)cc1,2.0,i,i,i
SMILES,FBW7 act,TEAD-YAP block,MITF primary,GPR151 activ
O=C(NC1CCCCC1)c1ccc(CSc2ccc(Cl)cc2)cc1,i,i,i,i
Cc1c(C#N)c(O)n(CCO)c(=O)c1N=Nc1ccc(C(=O)O)cc1,i,i,i,i
CCSc1nnc2c(n1)OC(C(=O)c1ccc(OC)cc1)Nc1ccccc1-2 (stereo not drawn),i,i,i,i
CCCN(CCC)S(=O)(=O)c1ccc(C(=O)N2c3ccccc3N3C(c4c(C)cc(C)cc4C)=NON23)cc1,i,i,i,i
O=S(=O)(c1ccc(Cl)cc1)N1CCN(Cc2ccccc2C(F)(F)F)CC1,i,i,i,i
CN(C)CCNc1nc2ccccc2n2c1nc1ccccc12,i,65,i,i
CC(C)Nc1cc(N2CCC(=O)CC2)c2noc3c2c1C(=O)c1ccccc1-3,i,i,i,i
CC1CC(C(O)c2ccccn2)C(=O)C(C(O)c2ccccn2)C1 (stereo not drawn),i,40,i,i
CCn1cnc2sc(C(=O)Nc3nc4ccccc4s3)c(C)c2c1=O,i,i,i,i
CC(=O)N(/C=C1\Sc2ccccc2C1=O)c1ccc(C)cc1,i,70,i,i
Cc1ccccc1NC(=O)c1cnn2ccccc12,i,i,i,i
CC1(C)C(=O)NCCN1C(=O)c1ccc(C(=O)c2ccccc2)cc1,i,39,i,i
c1cc(-c2cncc(N3CCOCC3)c2)nc(Nc2ccc(OCCN3CCOCC3)cc2)n1,i,78,i,i
COc1ccccc1-c1cnc2[nH]c(=O)n(Cc3cc(OC)c(OC)c(OC)c3)c2n1,i,i,i,i
COc1ccc(C2CC(c3cccs3)=NN2C(=O)CSc2nnc(CNC(=O)COc3ccccc3)n2-c2ccccc2OC)cc1 (stereo not drawn),i,32,i,i
COc1ccc(OS(=O)(=O)c2ccc(S(=O)(=O)N3CCCC(C)C3)cc2)cc1 (stereo not drawn),i,i,i,i
